# Experimental data taken from PubChem BioAssay (Tox21).
# Results filed as inconclusive are left out. Entries that show only a call come without a potency. A number with no mark means an inactive call. Active and inactive are the calls of the source. Calls come from the whole dose curve; as a rule, active = well fitted cell-killing curve with a large enough effect in the repeat runs; inconclusive = weak or mixed curves, or effect the other way; inactive = flat fitted curve, though single readings scatter.
# Assay: qHTS RealTime-Glo MT Cell Viability Assay in HepG2 cells - 0 hour (AID 1224889); note: nearly all actives have a fitted effect of over 50% in size
# Conditions: RealTime-Glo luminescence; series mostly up to 76.8 µM
# Excerpt: U.S. Tox21 Program National Center for Advancing Translational Sciences [NCATS] NIH Chemical Genomics Center [NCGC] U.S. Environmental Protection Agency [EPA] National Institutes of Environmental Health Sciences [NIEHS] National Toxicology Program [NTP] U.S. Food and Drug Administration [FDA] Tox21 Assay Overview: Measure of cell viability is critical in the cell-base assay. Analysis of cell viability is necessary for the characterization of cell responses to cytotoxic drugs and environmental stress. A RealTime-Glo MT Cell Viability Assay to monitor cell viability in real time of continues cell culture during 40 hours of compound treatment was used to screen Tox21 10K library compounds in HepG2 cells. The RealTime-Glo MT Cell Viability Assay is a nonlytic, homogeneous, bioluminescent method to measure cell viability in real time using a simple, plate-based method. The assay involves adding NanoLuc luciferase and a cell-permeant prosubstrate to cells in culture. Viable cells reduce the proprietary prosubstrate to generate a substrate for NanoLuc luciferase. This substrate diffuses from cells into the surrounding culture medium, where it is rapidly used by the NanoLuc Enzyme to produce a luminescent signal. The signal correlates with the number of viable cells, making the assay well suited for cytotoxicity studies.
# Tox21 Assay Protocol Summary: The mixture of HepG2 cell suspension and reagents were dispensed at 600cells/6 ul/well in 1536-well tissue culture treated black solid bottom plates using a Multidrop dispenser. After the assay plates were incubated at a 37 C/5% CO2 incubator for 5 hours, 23 nL of compounds dissolved in DMSO, positive and negative controls was transferred to the assay plate by a pintool work station. The plates were incubated at 37 C for 40 hours. The luminescence intensity were measured at 0h, 8h, 16h, 24h, 32h and 40h time points using ViewLux plate reader during compound treatment.
SMILES,"activity change, negative = cytotoxicity",Potency
CC(C)(C)CC(C)(C)c1ccc(Nc2ccc(C(C)(C)CC(C)(C)C)cc2)cc1,1.23% [at 6.97 µM],–
CC(CCc1ccccc1)NCC(O)c1ccc(O)c(C(N)=O)c1 (stereo not given),–,inactive
O=C(O)c1ccc2cc(C(=O)O)ccc2c1,–,inactive
CCN(CCN)c1cccc(C)c1,–,inactive
NC(=O)c1cccc([N+](=O)[O-])c1,–,inactive
Clc1ccnc(Cl)n1,–,inactive
C=CC(=O)OCCOC(=O)C=C,–,inactive
OC1CCC(C2CCCCC2)CC1 (stereo not given),–,inactive
CCCC(=O)OC(C)(C)Cc1ccccc1,–,inactive
C#C[C@]1(OC(C)=O)CC[C@H]2[C@@H]3CCC4=C/C(=N/O)CC[C@@H]4[C@H]3CC[C@@]21CC,–,inactive
C/C=C/C=C/COC(=O)C(C)C,–,inactive
[Cu+],–,inactive
Oc1ccccc1O,–,inactive
CCOC(=O)Cn1cccc1-c1nc(-c2ccc(OC)cc2)c(-c2ccc(OC)cc2)s1,–,inactive
CCOc1ccc2ccccc2c1C(=O)N[C@@H]1C(=O)N2[C@@H]1SC(C)(C)[C@@H]2C(=O)O,–,inactive
CC(C)=CCNc1ncnc2c1ncn2[C@@H]1O[C@H](CO)[C@@H](O)[C@H]1O,–,inactive
COc1cccc(OC)c1C(=O)O,–,inactive
C=Cc1cccc(C)c1,–,inactive
Cc1nc2n(c(=O)c1CCN1CCC(c3noc4cc(F)ccc34)CC1)CCCC2,–,inactive
CCCCCCOC(=O)C(C)CC (stereo not given),–,inactive

SMILES,"activity change, negative = cytotoxicity",Potency
CC1(C)CCC[C@]2(C)[C@H]3CC(=O)O[C@]3(C)CC[C@@H]12,–,inactive
C1CCC(SSC2CCCCC2)CC1,–,inactive
COC(=O)c1ccccc1C,–,inactive
COc1ccc2cc1Oc1ccc(cc1)C[C@H]1c3c(cc4c(c3Oc3cc5c(cc3OC)CCN(C)[C@@H]5C2)OCO4)CCN1C,–,inactive
O=S(=O)(O)c1ccc(Nc2nc(Nc3ccc(/C=C/c4ccc(Nc5nc(Nc6ccc(S(=O)(=O)O)cc6)nc(N(CCO)CCO)n5)cc4S(=O)(=O)O)c(S(=O)(=O)O)c3)nc(N(CCO)CCO)n2)cc1,–,inactive
CCC(CC)C(C)CCOC(C)=O (stereo not given),–,inactive
O=C1NC(=O)[C@@H]2CC=CC[C@H]12,–,inactive
CC(C)(C)c1ccc(C(O)CCCN2CCC(C(O)(c3ccccc3)c3ccccc3)CC2)cc1 (stereo not given),–,inactive
CCc1ccc(Br)cc1,–,inactive
Cc1cccc(C)c1NC(=O)c1ccc(N)cc1,–,inactive
Nc1nc(-c2ccccc2)cs1,–,inactive
Cc1cc(C(C#N)c2ccc(Cl)cc2)c(Cl)cc1NC(=O)c1cc(I)cc(I)c1O (stereo not given),–,inactive
O=c1[nH]c2ccccc2n1CCCN1CCN(C(c2ccccc2)c2ccccc2)CC1,–,inactive
O=C(c1ccc(O)c(O)c1)c1ccc(O)cc1O,–,inactive
C=CCn1c(=O)n(CC=C)c(=O)n(CC=C)c1=O,–,inactive
O=C1CCc2cc(OCCCCc3nnnn3C3CCCCC3)ccc2N1,–,inactive
Cl[Si](Cl)(c1ccccc1)c1ccccc1,–,inactive
COC(=O)C1=C(C)NC(C)=C(C(=O)OCCN2CCN(C(c3ccccc3)c3ccccc3)CC2)C1c1cccc([N+](=O)[O-])c1 (stereo not given),–,inactive
O=c1oc2cc(O)ccc2c2oc3cc(O)ccc3c12,–,inactive
c1ccc(SSc2ccccc2)cc1,–,inactive
